Assay results published in PubChem BioAssay (Tox21).
Records with an inconclusive call do not appear. Calls of active or inactive are those of the source. Unless noted, calls follow the shape of the dose curve; as a rule, active = well fitted curve in the direction sought with a large enough effect in the repeat runs; inconclusive = weak or mixed curves; inactive = no such curve, though single readings can be large; an effect the other way counts as inactive or inconclusive.

Key:
[1] = qHTS assay for small molecule agonists of the p53 signaling pathway (AID 651631; calls by dose curve; also: nearly all actives have a fitted effect of over 15% in size)
How it was run: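 Quantitative high-throughput format: 4,000 p53RE-bla HCT-116 cells/well, 5 h pre-incubation, 16 h compound exposure at 37 °C, 2 h room-temperature substrate step, fluorescence intensity measured.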

[2] = qHTS assay for small molecules that induce genotoxicity in human embryonic kidney cells expressing luciferase-tagged ATAD5 (AID 651632); also: nearly all actives have a fitted effect of over 15% in size
How it was run: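 Concentration-response screen for ATAD5 upregulation in HEK293T luciferase reporter cells; 16 hr treatment at 37C, then luminescence after 30 min with Amplite at room temperature.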

[3] = qHTS assay for small molecule agonists of the p53 signaling pathway - cell viability (AID 651633; calls by dose curve;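 also: p53RE-bla HCT reporter cells with a stable beta-lactamase p53 reporter; series mostly up to about 83 µM; nearly all actives have a fitted effect of over 30% in size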)
How it was run: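 Viability counter-read: CellTiter-Glo luminescence (30 min, room temperature) in the same p53RE-bla plates. These plates had been exposed to compounds for 16 h at 37 C.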

[4] = qHTS assay for small molecules that induce genotoxicity in human embryonic kidney cells expressing luciferase-tagged ATAD5 - cell viability (AID 651634; calls by dose curve; also: nearly all actives have a fitted effect of over 25% in size)
How it was run: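 15.5 hr compound or vehicle exposure of HEK293T cells expressing luciferase-tagged ATAD5 at 37C; live-cell protease activity is read by fluorescence after 30 min of CellTiter-Fluor.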

[5] = qHTS assay for small molecule disruptors of the mitochondrial membrane potential - cell viability (AID 720634; calls by dose curve;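 also: human HepG2 liver cancer cells; series mostly up to about 83 µM; nearly all actives have a fitted effect of over 20% in size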)
How it was run: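 In this qHTS format, HepG2 cells plated overnight were pinned with compound, incubated 1 hr, and assayed for ATP luminescence with CellTiter-Glo after m-MPI dye addition.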

[6] = qHTS assay for small molecule disruptors of the mitochondrial membrane potential (AID 720635); also: potency is read from the fitted curve at half-maximal effect
How it was run: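 Mitochondrial membrane potential tracked with Mito-MPS dye, red aggregates (ex 540/em 590 nm) against green monomers (ex 490/em 535 nm). Compound treatment 1 hr at 37C, dye 30 min in HepG2.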

[7] = qHTS assay to test for compound auto fluorescence at 590 nm (red) in HepG2 cells (AID 720674)
How it was run: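 We screened compounds on adherent HepG2 cells, incubating them for an hour at 37 C in 5% CO2 before reading emission at 590 nm under 540 nm excitation; values reflect equivalence to Rose Bengal sodium fluorescence.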

[8] = qHTS assay to test for compound auto fluorescence at 535 nm (green) in HepG2 cells (AID 720675)
[9] = qHTS assay to test for compound auto fluorescence at 460 nm (blue) in HEK293 cells (AID 720678)
How it was run: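 Blue read-out at excitation 405 nm and emission 460 nm follows overnight compound exposure of HEK293 cells at 37C in 5% CO2. Activity is given as auto fluorescence equivalency to triamterene.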

[10] = qHTS assay to test for compound auto fluorescence at 590 nm (red) in HEK293 cells (AID 720679)
How it was run: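 Red channel, Ex/Em 540/590nm; signal expressed as equivalency to Rose Bengal sodium. HEK293, 2,000 cells/well, 10% dialyzed FBS; 23 nL compound pinned after 4-5 hr attachment; overnight 37C/5% CO2 before reading.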

[11] = qHTS assay to test for compound auto fluorescence at 535 nm (green) in HEK293 cells (AID 720680)
[12] = qHTS assay to test for compound auto fluorescence at 460 nm (blue) in HEK293 cell free culture (AID 720681)
How it was run: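 Blue fluorescence (Ex 405/Em 460 nm, triamterene-equivalent) was read immediately after pin transfer of compound or DMSO into medium (DMEM, 10% FBS) without cells.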

[13] = qHTS assay to test for compound auto fluorescence at 535 nm (green) in HEK293 cell free culture (AID 720682)
How it was run: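 Measurement is a direct plate read of green fluorescence (485 nm in, 535 nm out) after compound addition to serum-supplemented DMEM lacking cells, with fluorescein used to express intensities.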

[14] = qHTS assay to test for compound auto fluorescence at 590 nm (red) in HEK293 cell free culture (AID 720683)
How it was run: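 Red-channel autofluorescence of compounds in culture medium (DMEM, 10% FBS), no cells, measured at 540/590 nm. Rose Bengal sodium is the reference fluorophore for equivalence.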

[15] = qHTS assay to test for compound auto fluorescence at 590 nm (red) in HepG2 cell free culture (AID 720684)
How it was run: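 No cells present: MEM + 10% FBS only. Compound pinned in, red label read (540/590 nm). Activity = fluorescence equivalent to Rose Bengal sodium.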

[16] = qHTS assay to test for compound auto fluorescence at 460 nm (blue) in HepG2 cell free culture (AID 720685)
How it was run: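 Cell-free plates of MEM plus 10% FBS received 23 nL compound or DMSO vehicle; blue-channel (405/460 nm) intensity scored against triamterene as reference fluorophore.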

[17] = qHTS assay to test for compound auto fluorescence at 535 nm (green) in HepG2 cell free culture (AID 720686)
[18] = qHTS assay to test for compound auto fluorescence at 460 nm (blue) in HepG2 cells (AID 720687)
How it was run: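 Blue-channel autofluorescence (Ex/Em 405/460 nm, triamterene-equivalent) was measured after 1 hr compound exposure at 37 C, 5% CO2. Cells were HepG2, plated overnight at 37 C in MEM plus 10% FBS.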

[19] = biological target: Glucocorticoid receptor (Homo sapiens) (UniProt P04150); experiment: qHTS assay to identify small molecule agonists of the glucocorticoid receptor (GR) signaling pathway (AID 720691; active = well fitted activation curve with a large enough effect in the signal ratio in the repeat runs, not every such curve was filed as active; the % refers to the signal ratio)
Sequence of Glucocorticoid receptor (Homo sapiens) (P04150 whole entry, looked up): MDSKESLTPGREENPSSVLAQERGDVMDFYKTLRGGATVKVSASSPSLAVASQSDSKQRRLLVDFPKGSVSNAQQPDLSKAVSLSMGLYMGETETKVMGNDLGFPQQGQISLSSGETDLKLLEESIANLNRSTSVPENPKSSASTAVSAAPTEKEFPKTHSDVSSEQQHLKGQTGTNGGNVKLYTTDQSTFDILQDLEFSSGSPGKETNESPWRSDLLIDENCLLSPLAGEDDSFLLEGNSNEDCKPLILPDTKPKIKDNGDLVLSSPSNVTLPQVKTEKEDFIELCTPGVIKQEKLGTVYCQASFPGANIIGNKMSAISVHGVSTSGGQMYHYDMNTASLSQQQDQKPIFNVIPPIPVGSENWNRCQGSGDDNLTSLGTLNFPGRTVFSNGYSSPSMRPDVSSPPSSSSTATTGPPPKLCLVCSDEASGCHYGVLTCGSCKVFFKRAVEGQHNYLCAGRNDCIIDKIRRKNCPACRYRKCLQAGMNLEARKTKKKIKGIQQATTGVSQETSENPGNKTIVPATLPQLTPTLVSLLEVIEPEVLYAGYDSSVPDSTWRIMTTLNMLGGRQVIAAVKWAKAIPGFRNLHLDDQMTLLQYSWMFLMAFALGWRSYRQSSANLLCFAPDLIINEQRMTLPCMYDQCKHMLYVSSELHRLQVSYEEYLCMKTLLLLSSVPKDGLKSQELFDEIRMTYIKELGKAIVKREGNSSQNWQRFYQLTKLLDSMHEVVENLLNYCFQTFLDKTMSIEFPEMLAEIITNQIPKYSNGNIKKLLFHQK
How it was run: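 Measures GR pathway activation through a GRE-beta-lactamase reporter stably integrated in HeLa cells, with 18 h compound treatment at 37 C and fluorescence detection using a FRET substrate.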

[20] = biological target: Glucocorticoid receptor (Homo sapiens) (UniProt P04150); experiment: qHTS assay to identify small molecule antagonists of the glucocorticoid receptor (GR) signaling pathway (AID 720692; active = well fitted inhibition curve with a large enough effect in the signal ratio in the repeat runs, not every such curve was filed as active; the % refers to the signal ratio)
How it was run: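 Tox21 10K library screened in concentration-response for blockade of dexamethasone (5 nM final)-induced GRE-bla reporter activity in HeLa cells; 18 h treatment, fluorescence read.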
% is scaled to controls: 0 for no effect and ±100 for the full control effect.

NC(CS)C(=O)O (stereo not drawn)
inactive: Potency [1] | Potency [2] | Potency [3] | Potency [4] | Potency [5] | Potency [6] | outcome [7] | outcome [8] | Potency [9] | outcome [10] | outcome [11] | Potency [12] | outcome [13] | outcome [14] | outcome [15] | Potency [16] | outcome [17] | Potency [18]

CCCCCCCCCCCCI
inactive: Potency [1] | Potency [2] | Potency [3] | Potency [4] | Potency [5] | Potency [6] | outcome [7] | outcome [8] | Potency [9] | outcome [10] | outcome [11] | Potency [12] | outcome [13] | outcome [14] | outcome [15] | Potency [16] | outcome [17] | Potency [18] | Potency [19] | Potency [20]

CN(C)CCn1nnnc1SCC1=C(C(=O)O)N2C(=O)[C@@H](NC(=O)Cc3csc(N)n3)[C@H]2SC1
inactive: Potency [1] | Potency [2] | Potency [3] | Potency [4] | Potency [5] | Potency [6] | fluorescence, relative to Rose Bengal [7] -0.434% [at 18.6 µM] | fluorescence, % of fluorescein control [8] -0.0016% [at 18.6 µM] | fluorescence, % of triamterene [9] 0.477% [at 18.6 µM] | fluorescence, % of fluorescent control [10] -0.137% [at 18.6 µM] | fluorescence, % of fluorescein [11] 0.129% [at 18.6 µM] | fluorescence, % of fluorescent control [12] 0.443% [at 18.6 µM] | activity change [13] 0.0595% [at 18.6 µM] | fluorescence, % of fluorescent control [14] 0.0008% [at 18.6 µM] | fluorescence, % of Rose Bengal [15] 0.544% [at 18.6 µM] | fluorescence, % of fluorescent control [16] 0.31% [at 18.6 µM] | fluorescence, % of fluorescein control [17] 0.0098% [at 18.6 µM] | fluorescence, % of fluorescent control [18] 0.222% [at 18.6 µM] | Potency [19] | Potency [20]

CCCCCN(CCCCC)C(=O)C(CCC(=O)O)NC(=O)c1ccc(Cl)c(Cl)c1 (stereo not drawn)
inactive: Potency [1] | Potency [2] | Potency [3] | Potency [4] | Potency [5] | Potency [6] | outcome [7] | outcome [8] | Potency [9] | outcome [10] | outcome [11] | Potency [12] | outcome [13] | outcome [14] | outcome [15] | Potency [16] | outcome [17] | Potency [18] | Potency [19] | Potency [20]

CC(C)c1cccc(O)c1
inactive: Potency [1] | Potency [2] | Potency [3] | Potency [4] | Potency [5] | outcome [7] | outcome [8] | Potency [9] | outcome [10] | outcome [11] | Potency [12] | outcome [13] | outcome [14] | outcome [15] | Potency [16] | outcome [17] | Potency [18] | Potency [19] | Potency [20]
active: Potency [6] 64.4 µM

FC(F)(F)C(F)(F)C(F)(F)C(F)(F)C(F)(F)C(F)(F)C(F)(F)C(F)(F)C(F)(F)C(F)(F)F
inactive: activation [1] -5.47% [at 8.3 µM] | activation [2] 3.4% [at 8.08 µM] | activity change, negative = cytotoxicity [3] -19.5% [at 8.08 µM] | activity, negative = cytotoxicity [4] 13.6% [at 8.08 µM] | activity change, negative = cytotoxicity [5] 3.63% [at 8.08 µM] | ratio activity, negative = MMP loss [6] 21.5% [at 8.08 µM] | fluorescence, relative to Rose Bengal [7] 0.158% [at 9.17 µM] | fluorescence, % of fluorescein control [8] -0.0906% [at 9.17 µM] | fluorescence, % of triamterene [9] -0.0034% [at 9.17 µM] | fluorescence, % of fluorescent control [10] -0.155% [at 9.17 µM] | fluorescence, % of fluorescein [11] 0.0789% [at 9.17 µM] | fluorescence, % of fluorescent control [12] -0.0458% [at 9.17 µM] | activity change [13] 0.0023% [at 9.17 µM] | fluorescence, % of fluorescent control [14] -0.0476% [at 9.17 µM] | fluorescence, % of Rose Bengal [15] -0.199% [at 9.17 µM] | fluorescence, % of fluorescent control [16] -0.151% [at 9.17 µM] | fluorescence, % of fluorescein control [17] 0.0369% [at 9.17 µM] | fluorescence, % of fluorescent control [18] 0.105% [at 9.17 µM] | activation [19] -0.303% [at 6.9 µM] | activity change, negative = inhibition [20] -11.7% [at 7.04 µM]

CCOC(=O)[C@H](CCc1ccccc1)N[C@@H](C)C(=O)N1CCC[C@H]1C(=O)O
inactive: Potency [1] | Potency [2] | Potency [3] | Potency [4] | Potency [5] | Potency [6] | outcome [7] | outcome [8] | Potency [9] | outcome [10] | outcome [11] | Potency [12] | outcome [13] | outcome [14] | outcome [15] | Potency [16] | outcome [17] | Potency [18] | Potency [19] | Potency [20]
